Experimental data published in PubChem BioAssay (Tox21).
Records with an inconclusive call do not appear. Calls of active or inactive are those of the source. Unless noted, calls come from the whole dose curve; as a rule, active = well fitted curve in the direction sought with a large enough effect in the repeat runs; inconclusive = weak or mixed curves; inactive = no such curve, though single readings can be large; an effect the other way counts as inactive or inconclusive.

How the values were obtained:
[1] = qHTS assay to identify small molecule agonists of the peroxisome proliferator-activated receptor delta (PPARd) signaling pathway - cell viability counter screen (AID 743211); note: nearly all actives have a fitted effect of over 55% in size
How it was run: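 Viability was measured as CellTiter-Glo luminescence (30 min, room temperature) in the same wells as the beta-lactamase readout. GeneBLAzer PPARd UAS-bla HEK293H cells received compound after 5 h plating and were incubated 17 h at 37 C.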

[2] = target: Peroxisome proliferator-activated receptor delta (Homo sapiens) (UniProt Q03181); experiment: qHTS assay to identify small molecule agonists of the peroxisome proliferator-activated receptor delta (PPARd) signaling pathway (AID 743212; calls by dose curve)
Peroxisome proliferator-activated receptor delta (Homo sapiens), sequence (Q03181 whole entry, looked up): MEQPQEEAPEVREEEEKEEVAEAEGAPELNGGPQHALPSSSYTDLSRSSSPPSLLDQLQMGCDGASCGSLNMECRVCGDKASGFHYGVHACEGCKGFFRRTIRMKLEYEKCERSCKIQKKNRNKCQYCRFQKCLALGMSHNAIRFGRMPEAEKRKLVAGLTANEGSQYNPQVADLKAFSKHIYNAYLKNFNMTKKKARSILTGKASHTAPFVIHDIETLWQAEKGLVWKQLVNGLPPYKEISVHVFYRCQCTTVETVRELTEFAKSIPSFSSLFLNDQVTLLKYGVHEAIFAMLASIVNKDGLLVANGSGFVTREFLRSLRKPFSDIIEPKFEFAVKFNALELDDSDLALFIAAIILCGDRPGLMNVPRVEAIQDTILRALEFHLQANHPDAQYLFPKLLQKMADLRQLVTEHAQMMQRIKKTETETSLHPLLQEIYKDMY
How it was run: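 A PPARd-bla HEK293H line with beta-lactamase under an Upstream Activator Sequence is treated with compounds at 37 C. Substrate loading for 2 h at room temperature precedes the fluorescence measurement.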

[3] = qHTS assay to identify small molecule antagonists of the peroxisome proliferator-activated receptor delta (PPARd) signaling pathway - cell viability counter screen (AID 743213); note: nearly all actives have a fitted effect of over 50% in size
How it was run: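 CellTiter-Glo was added to PPARd-bla HEK293H wells following 17 h compound treatment in the presence of 300 nM L165041. Luminescence was recorded after 30 min at room temperature.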

[4] = target: Peroxisome proliferator-activated receptor delta (Homo sapiens) (UniProt Q03181); experiment: qHTS assay to identify small molecule antagonists of the peroxisome proliferator-activated receptor delta (PPARd) signaling pathway (AID 743215; active = well fitted inhibition curve with a large enough effect in the signal ratio in the repeat runs, not every such curve was filed as active; the % refers to the signal ratio;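 note: cells stimulated with agonist L165041 at 300 nM final during compound exposure; series mostly up to about 62 µM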)
How it was run: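 Read-out is beta-lactamase FRET fluorescence, measured 2 h after substrate addition at room temperature. Beforehand, UAS-bla HEK293H cells carrying the PPARd reporter were exposed to compounds with L165041 at 300 nM final for 17 h at 37 C.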

[5] = target: Bile acid receptor (Homo sapiens) (UniProt Q96RI1); experiment: qHTS assay to identify small molecule antagonists of the farnesoid-X-receptor (FXR) signaling pathway (AID 743217; active = well fitted inhibition curve with a large enough effect in the signal ratio in the repeat runs, not every such curve was filed as active; the % refers to the signal ratio)
Bile acid receptor (Homo sapiens), sequence (Q96RI1 whole entry, looked up): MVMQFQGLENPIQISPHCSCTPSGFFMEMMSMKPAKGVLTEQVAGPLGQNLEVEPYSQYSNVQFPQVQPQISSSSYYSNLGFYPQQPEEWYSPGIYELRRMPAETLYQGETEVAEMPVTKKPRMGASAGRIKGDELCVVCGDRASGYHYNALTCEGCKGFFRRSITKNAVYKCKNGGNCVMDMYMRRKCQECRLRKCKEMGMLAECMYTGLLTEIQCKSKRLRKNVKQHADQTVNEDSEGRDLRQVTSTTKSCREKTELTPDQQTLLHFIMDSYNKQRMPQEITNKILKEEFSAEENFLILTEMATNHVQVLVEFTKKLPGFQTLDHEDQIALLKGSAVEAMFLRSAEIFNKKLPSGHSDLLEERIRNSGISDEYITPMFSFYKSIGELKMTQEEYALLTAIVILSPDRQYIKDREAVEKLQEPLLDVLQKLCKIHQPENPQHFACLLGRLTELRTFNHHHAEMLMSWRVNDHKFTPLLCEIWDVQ
How it was run: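 HEK 293T FXR-UAS-bla, 5000 cells/well; compound + CDCA 50 uM final; 16 h, 37 °C; B/G FRET substrate 2 h RT; fluorescence.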

[6] = qHTS assay to identify small molecule agonists of the farnesoid-X-receptor (FXR) signaling pathway - cell viability counter screen (AID 743218); note: nearly all actives have a fitted effect of over 45% in size
How it was run: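 HEK 293T FXR-bla cells; 5 h pre-incubation, 16 h compound exposure at 37 C; LiveBLAzer substrate 2 h RT, then CellTiter-Glo 30 min RT, luminescence.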

[7] = target: Bile acid receptor (Homo sapiens) (UniProt Q96RI1); experiment: qHTS assay to identify small molecule agonists of the farnesoid-X-receptor (FXR) signaling pathway (AID 743220; active = well fitted activation curve with a large enough effect in the signal ratio in the repeat runs, not every such curve was filed as active; the % refers to the signal ratio)
How it was run: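 Beta-lactamase reporter under UAS control in GeneBLAzer FXR HEK 293T cells (5000/well) measured with LiveBLAzer FRET substrate after 2 h at room temperature. Compound exposure lasted 16 h at 37C.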

[8] = qHTS assay to identify small molecule antagonists of the farnesoid-X-receptor (FXR) signaling pathway - cell viability counter screen (AID 743221; active = well fitted cell-killing curve with a large enough effect in the repeat runs, not every such curve was filed as active; note: nearly all actives have a fitted effect of over 50% in size)
How it was run: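 Cytotoxicity counter screen run in the FXR-bla reporter wells: HEK 293T cells exposed to compound with 50 uM (final) chenodeoxycholic acid for 16 h, 37 C, then viability measured by CellTiter-Glo luminescence after 30 min, room temperature.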

[9] = target: Vitamin D3 receptor (Homo sapiens) (UniProt P11473); experiment: qHTS assay to identify small molecule agonists of the vitamin D receptor (VDR) signaling pathway (AID 743222; calls by dose curve)
Vitamin D3 receptor (Homo sapiens), sequence (P11473 whole entry, looked up): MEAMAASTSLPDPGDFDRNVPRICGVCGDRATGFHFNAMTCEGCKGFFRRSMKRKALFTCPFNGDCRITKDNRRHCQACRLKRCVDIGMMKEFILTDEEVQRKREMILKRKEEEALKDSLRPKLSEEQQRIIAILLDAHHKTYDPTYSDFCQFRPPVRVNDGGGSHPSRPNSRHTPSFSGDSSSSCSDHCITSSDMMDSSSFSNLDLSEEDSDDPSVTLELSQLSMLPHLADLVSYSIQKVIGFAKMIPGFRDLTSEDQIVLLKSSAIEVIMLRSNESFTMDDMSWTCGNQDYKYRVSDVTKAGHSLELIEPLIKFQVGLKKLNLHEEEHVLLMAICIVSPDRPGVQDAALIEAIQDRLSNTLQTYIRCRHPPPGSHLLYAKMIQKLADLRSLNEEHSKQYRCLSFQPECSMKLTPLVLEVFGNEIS
How it was run: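 VDR-bla cells, 2,000/well; 4 h preincubation 37C; cpd (DMSO) 16 h; LiveBLAzer B/G substrate 2 h RT; fluorescence intensity read.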

[10] = target: Vitamin D3 receptor (Homo sapiens) (UniProt P11473); experiment: qHTS assay to identify small molecule antagonists of the vitamin D receptor (VDR) signaling pathway (AID 743223; active = well fitted inhibition curve with a large enough effect in the signal ratio in the repeat runs, not every such curve was filed as active; the % refers to the signal ratio)
How it was run: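 Antagonist mode: compound added to VDR-bla cells alongside agonist 1alpha,25-dihydroxyvitamin D3 (3 nM final), incubation 16 h at 37C. Read-out is LiveBLAzer FRET fluorescence, 2 h at room temperature.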

[11] = qHTS assay to identify small molecule agonists of the vitamin D receptor (VDR) signaling pathway - cell viability counter screen (AID 743224); note: series mostly up to about 63 µM; nearly all actives have a fitted effect of over 50% in size
How it was run: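 Luminescence from CellTiter-Glo, read after 30 min at room temperature, reports viability of VDR-bla cells treated with compounds for 16 h at 37C in the wells used for the beta-lactamase FRET read.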

[12] = qHTS assay to identify small molecule antagonists of the vitamin D receptor (VDR) signaling pathway - cell viability counter screen (AID 743225); note: nearly all actives have a fitted effect of over 50% in size
How it was run: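 Cytotoxicity counter screen read by CellTiter-Glo luminescence (30 min, room temperature) in the same wells as the VDR-bla antagonist readout. HEK 293T VDR-UAS-bla cells had 16 h at 37C with compound and 3 nM (final) 1-alpha,25-dihydroxyvitamin D3, then 2 h with FRET substrate.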

[13] = qHTS assay to identify small molecule agonists of the endoplasmic reticulum stress response signaling pathway (AID 1159516; active = well fitted activation curve with a large enough effect in the signal ratio in the repeat runs, not every such curve was filed as active; the % refers to the signal ratio)
How it was run: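 Read-out is beta-lactamase cleavage of a FRET substrate (405 nm excitation; 460 and 530 nm emissions) in ESRE-bla HeLa cells after a 5 hr compound exposure at 37 C. Substrate incubation ran 2 hr at room temperature.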

[14] = qHTS assay to identify small molecule agonists of the endoplasmic reticulum stress response signaling pathway - cell viability counter screen (AID 1159517; calls by dose curve)
How it was run: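 CellTiter-Glo was added to wells already read for beta-lactamase FRET, and luminescence was recorded 30 min later. Cells: ESRE-bla HeLa, 1,500 per well, compound exposure 5 hr at 37 C.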

[15] = qHTS assay to identify small molecule antagonists of the retinoid-related orphan receptor gamma (ROR-gamma) signaling pathway - cell viability counter screen (AID 1159520); note: nearly all actives have a fitted effect of over 50% in size
How it was run: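 Tet-on ROR gamma CHO cells (1,000/well) were plated 4 hr, given compounds in DMSO for 2 hr at 37 C, then induced with 1 uM final doxycycline for 16 hr. Viability was read as ATP by CellTiter-Glo luminescence after 30 min.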

[16] = qHTS assay to identify small molecule agonists of the AP-1 signaling pathway - cell viability counter screen (AID 1159525; calls by dose curve; note: nearly all actives have a fitted effect of over 55% in size)
How it was run: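 ME-180 AP-1-bla, 2500 cells/well, Opti-MEM + 0.5% dialyzed FBS; overnight 37 °C; cpd 15-pt titration, 5 h 37 °C; CellTiter-Glo 30 min RT; luminescence read; normalised to TOAB and DMSO controls.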

[17] = qHTS assay to identify small molecule agonists of the AP-1 signaling pathway (AID 1159526; calls by dose curve)
[18] = target: Nuclear receptor ROR-gamma (Homo sapiens) (UniProt P51449); experiment: qHTS assay to identify small molecule antagonists of the retinoid-related orphan receptor gamma (ROR-gamma) signaling pathway (AID 1159521)
How it was run: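 Antagonist read-out: drop in luminescence (ONE-Glo) from an RORE-LUC reporter in CHO cells with doxycycline-inducible ROR-gamma; 2 hr compound pretreatment, 1 uM doxycycline, 16 hr incubation at 37 C.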

[19] = target: Retinoic acid receptor RXR-alpha (Homo sapiens) (UniProt P19793); experiment: qHTS assay to identify small molecule agonists of the RXR signaling pathway (AID 1159527; calls by dose curve; note: nearly all actives have a fitted effect of over 35% in size; note: potency is the fitted concentration of half-maximal effect)
Retinoic acid receptor RXR-alpha (Homo sapiens), sequence (P19793 whole entry, looked up): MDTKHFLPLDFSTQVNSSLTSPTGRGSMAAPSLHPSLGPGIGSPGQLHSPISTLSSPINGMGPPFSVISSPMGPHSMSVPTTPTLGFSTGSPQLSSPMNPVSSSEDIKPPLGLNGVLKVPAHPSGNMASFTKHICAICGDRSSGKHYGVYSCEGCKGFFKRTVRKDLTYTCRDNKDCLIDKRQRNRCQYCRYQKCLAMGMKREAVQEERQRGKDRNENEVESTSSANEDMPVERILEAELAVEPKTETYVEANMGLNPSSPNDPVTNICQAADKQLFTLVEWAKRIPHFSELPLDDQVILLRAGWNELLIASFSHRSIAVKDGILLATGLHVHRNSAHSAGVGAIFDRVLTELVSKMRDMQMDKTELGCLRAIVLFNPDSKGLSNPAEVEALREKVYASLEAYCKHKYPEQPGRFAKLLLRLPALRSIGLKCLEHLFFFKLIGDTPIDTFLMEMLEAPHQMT
How it was run: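 Agonist-mode beta-lactamase reporter assay: HEK 293T RXR-alpha-UAS-bla cells treated 16 hr at 37 C with compounds, 9-cis retinoic acid as positive control. LiveBLAzer FRET substrate, 405 nm excitation, 460/530 nm emission.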

Measured: Potency

O=C(N/N=C/c1ccc([N+](=O)[O-])o1)c1cc([N+](=O)[O-])cc([N+](=O)[O-])c1O
not listed: [18] | [19]
inactive: all other assays above

CC(C)(C)OOC(C)(C)CCC(C)(C)OOC(C)(C)C
not listed: [2] | [4] | [5] | [7] | [10]
inactive: all other assays above

CCOP(=O)(SC(C)CC)N1CCSC1=O (stereo unspecified)
active: [19] 11 µM
not listed: [1] | [5] | [6] | [7]
inactive: all other assays above

Cc1ccc(N)c(C)c1
not listed: [6] | [7] | [12] | [18] | [19]
inactive: all other assays above

CC(C)(C)NCC(O)c1cc(Cl)c(N)c(C(F)(F)F)c1 (stereo unspecified)
not listed: [5] | [7] | [9] | [12]
inactive: all other assays above

N#CC(C#N)=Cc1ccc(O)c(O)c1
not listed: [5] | [7] | [9] | [12]
inactive: all other assays above

CCOC(=O)c1cn2nc(OP(=S)(OCC)OCC)cc2nc1C
not listed: [5] | [6] | [9] | [10] | [19]
inactive: all other assays above

CC(Cl)C(=O)O (stereo unspecified)
inactive: [1] | [11] | [13] | [14] | [15] | [18] | [16] | [17] | [19]

CC1(C)CC(=O)CC(C)(C)N1[O]
not listed: [7] | [18] | [19]
inactive: all other assays above

COc1cc(CC#N)cc(OC)c1OC
not listed: [2] | [4] | [5] | [6] | [7] | [12]
inactive: all other assays above

COC1=CC(=O)O[C@@H](/C=C/c2ccc3c(c2)OCO3)C1
not listed: [5] | [7] | [9] | [10] | [19]
inactive: all other assays above

FC(Cl)(Cl)C(F)(Cl)Cl
not listed: [2] | [4] | [5] | [6] | [7]
inactive: all other assays above

O=S(=O)(Cl)Cl
not listed: [2] | [3] | [4] | [5] | [6] | [7] | [8] | [12]
inactive: all other assays above

Cc1ccc2c(C)cccc2c1
not listed: [5] | [7] | [9] | [10] | [19]
inactive: all other assays above

COc1ccc2c(c1OC)C(=O)O[C@H]2[C@@H]1c2cc3c(cc2CCN1C)OCO3
not listed: [5] | [6] | [7] | [9] | [10] | [12] | [19]
inactive: all other assays above

O=C(NC(=O)c1cc(F)c(F)cc1Cl)Nc1cc(F)ccc1N1CCC(C(=O)O)CC1
not listed: [1] | [5] | [7] | [18] | [19]
inactive: all other assays above
